Measured values reported in PubChem BioAssay (Tox21).
Inconclusive results are not listed. A number with no mark means an inactive call. Unless noted, the call rests on the fitted dose curve.

Assay: qHTS assay for small molecule agonists of the antioxidant response element (ARE) signaling pathway - cell viability counter screen (AID 743203); further: nearly all actives have a fitted effect of over 55% in size
Details: ARE-bla HepG2 viability, CellTiter-Glo luminescence, 16 h; series mostly up to 73.3 µM; viability change, negative = cytotoxic: at the top concentration
Method in brief: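 Seeded at 2,000 cells/well, ARE-bla HepG2 cells were incubated 5 hrs before compound addition. After 16 hrs of treatment at 37C with 5% CO2, CellTiter-Glo reagent was added and luminescence read 30 min later.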
On the % scale 0 is the no-effect control and ±100 the full control effect.

Structure (SMILES) | viability change, negative = cytotoxic
O=C(O)/C=C/c1ccc(Cn2ccnc2)cc1 | -4.28%
O=C(O)c1ccccc1S | 13%
c1ccc2cnncc2c1 | -0.242%
CCCCC1CCCCC(=O)O1 (centres undefined) | -0.247%
CCCCCCCCCCCCCCCCCCOCC(O)CO (centres undefined) | 6.1%
O=S(=O)(O)c1ccccc1O | 3.07%
CCc1cc(S(=O)(=O)O)c2cc(C(C)C)cccc1-2 | 8.86%
C=C(C)[C@@H]1CCC2=CC(=O)C[C@@H](C)[C@]2(C)C1 | 2.33%
C=C(C)[C@H]1CC=C(C)CC1 | 2.82%
c1ccc(SCCSc2ccccc2)cc1 | 1.01%
COC(C(=O)O)c1ccccc1 (centres undefined) | 10.9%
CC1=CC(C)C(C=O)C(C)C1 (centres undefined) | 10.1%
c1cc(CN2CCCCC2)cc(OCCCNc2nc3ccccc3s2)c1 | -9.16%
COC(=O)[C@H]1[C@H]2C[C@@H]3c4[nH]c5cc(OC)ccc5c4CCN3C[C@H]2C[C@@H](OC(=O)COc2ccc(OC)cc2)[C@@H]1OC | -0.468%
CN1[C@@H]2CC[C@H]1CC(NC(=O)n1c(=O)[nH]c3ccccc31)C2 (some centres undefined) | 0.956%
COc1ccc(N=[N+]([O-])c2ccc(OC)cc2)cc1 | -0.0206%
NC(CS)C(=O)O (centres undefined) | -1.78%
Oc1ccc2c(c1)OC[C@@H](N1CCC(O)(c3ccc(F)cc3)CC1)[C@H]2O | 4.65%

Structure (SMILES) | viability change, negative = cytotoxic
CCCCCCCCCCCCI | -5.78% [at 94.8 µM]
C=C(C)C(=O)NCCCN(C)C | 1.8%
CCCCCCCCCCCCCCC | 4%
CCC(=O)/C=C/c1ccc(OC)cc1 | 0.363%
OC1OC[C@@H](O)[C@H](O)[C@H]1O (some centres undefined) | 0.781%
CCN1CCCC(OC(=O)C(c2ccccc2)c2ccccc2)C1 (centres undefined) | -0.245%
Cn1cnc2c(=O)[nH]c(N)nc21 | -0.608%
CCCCOCC(C)OCC(C)O (centres undefined) | 0.543% [at 94.8 µM]
CC(C)c1ccc2oc3nc(N)c(C(=O)O)cc3c(=O)c2c1 | 6.3%
Cc1ccccc1Br | 1.33%
COC(=O)C1=C(C)NC(C)=C(C(=O)OCC(C)=O)C1c1ccccc1[N+](=O)[O-] (centres undefined) | 23.1%
CCCCC=O | 7.11%
Cc1nccn1CC1CCc2c(c3ccccc3n2C)C1=O (centres undefined) | 0.31%
N#CCN(CC#N)CCN(CC#N)CC#N | -10.9%
CN(C)N=Nc1ccccc1 | -23%
CCC(=O)Nc1cccc(N)c1 | 10.6%
Cc1nc(-c2ccc(OCC(C)C)c(C#N)c2)sc1C(=O)O | 8.93%
Cc1ccc(N)cc1[N+](=O)[O-] | 0.645% [at 94.8 µM]

Assay: qHTS assay for small molecule activators of the heat shock response signaling pathway - cell viability counter screen (AID 743209; active means well fitted cell-killing curve with a large enough effect in the repeat runs; further: nearly all actives have a fitted effect of over 50% in size)
Details: HSE-bla HeLa viability, CellTiter-Glo luminescence, 5 h; series mostly up to 62.6 µM; activity change, negative = cytotoxicity: at the top concentration
Method in brief: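 First, HSE-bla HeLa cells were seeded at 1500 cells/well and kept overnight at 37 C. Next, compounds were pinned in and incubated 5 h. After the FRET substrate step, CellTiter-Glo was added and luminescence read 30 min later.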

Structure (SMILES) | activity change, negative = cytotoxicity
O=C(O)/C=C/c1ccc(Cn2ccnc2)cc1 | 10.3%
c1ccc2cnncc2c1 | -2.8%
CCCCCCCCCCCCCCCCCCOCC(O)CO (centres undefined) | -3.38%
O=S(=O)(O)c1ccccc1O | 7.1%
CCc1cc(S(=O)(=O)O)c2cc(C(C)C)cccc1-2 | -11.4%
C=C(C)[C@@H]1CCC2=CC(=O)C[C@@H](C)[C@]2(C)C1 | -5.7%
C=C(C)[C@H]1CC=C(C)CC1 | -0.799%
COC(C(=O)O)c1ccccc1 (centres undefined) | 2.41%
CC1=CC(C)C(C=O)C(C)C1 (centres undefined) | 4.26%
c1cc(CN2CCCCC2)cc(OCCCNc2nc3ccccc3s2)c1 | 12.5%
COC(=O)[C@H]1[C@H]2C[C@@H]3c4[nH]c5cc(OC)ccc5c4CCN3C[C@H]2C[C@@H](OC(=O)COc2ccc(OC)cc2)[C@@H]1OC | 9.1%
CN1[C@@H]2CC[C@H]1CC(NC(=O)n1c(=O)[nH]c3ccccc31)C2 (some centres undefined) | 6.36%
COc1ccc(N=[N+]([O-])c2ccc(OC)cc2)cc1 | 1.78%
NC(CS)C(=O)O (centres undefined) | -0.531%
CCCCCCCCCCCCI | 2.4% [at 81.1 µM]
CCCCCCCCCCCCCCC | -2.87%
CCC(=O)/C=C/c1ccc(OC)cc1 | -0.151%
CN(C)C(=O)C(CCN1CCC(O)(c2ccc(Cl)cc2)CC1)(c1ccccc1)c1ccccc1 | -6.11%
CCN1CCCC(OC(=O)C(c2ccccc2)c2ccccc2)C1 (centres undefined) | -7.71%
Cn1cnc2c(=O)[nH]c(N)nc21 | 1.01%
CC(C)c1ccc2oc3nc(N)c(C(=O)O)cc3c(=O)c2c1 | -3.51%
Cc1ccccc1Br | -8.26%
COC(=O)C1=C(C)NC(C)=C(C(=O)OCC(C)=O)C1c1ccccc1[N+](=O)[O-] (centres undefined) | -0.669%
CCCCC=O | -1.94%
Cc1nccn1CC1CCc2c(c3ccccc3n2C)C1=O (centres undefined) | -9.45%
CN(C)N=Nc1ccccc1 | -14.8%
Cc1nc(-c2ccc(OCC(C)C)c(C#N)c2)sc1C(=O)O | -5.96%
Cc1ccc(N)cc1[N+](=O)[O-] | 5.43% [at 81.1 µM]

Assay: qHTS assay for small molecule activators of the heat shock response signaling pathway (AID 743210; active means well fitted activation curve with a large enough effect in the signal ratio in the repeat runs, with a control signal flat, not every such curve was filed as active; the % refers to the signal ratio)
Details: HeLa HSE-bla reporter, beta-lactamase ratio, 5 h; series mostly up to 62.6 µM; activation: at the top concentration
Method in brief: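 HSE-bla HeLa cells (beta-lactamase reporter under heat shock response elements), plated overnight, then exposed to compounds 5 h at 37 C; LiveBLAzer B/G FRET substrate added, 2.5 h at room temperature, fluorescence intensity read.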

Structure (SMILES) | activation
O=C(O)/C=C/c1ccc(Cn2ccnc2)cc1 | 0.109%
O=C(O)c1ccccc1S | -0.0181%
CCCCCCCCCCCCCCCCCCOCC(O)CO (centres undefined) | 1.25%
O=S(=O)(O)c1ccccc1O | 0.148%
C=C(C)[C@H]1CC=C(C)CC1 | -0.0579%
c1ccc(SCCSc2ccccc2)cc1 | -0.223%
COC(C(=O)O)c1ccccc1 (centres undefined) | -1.06%
CC1=CC(C)C(C=O)C(C)C1 (centres undefined) | -0.727%
c1cc(CN2CCCCC2)cc(OCCCNc2nc3ccccc3s2)c1 | -0.325%
CN1[C@@H]2CC[C@H]1CC(NC(=O)n1c(=O)[nH]c3ccccc31)C2 (some centres undefined) | -1.54%
COc1ccc(N=[N+]([O-])c2ccc(OC)cc2)cc1 | -0.737%
Oc1ccc2c(c1)OC[C@@H](N1CCC(O)(c3ccc(F)cc3)CC1)[C@H]2O | 0.441%
CCCCCCCCCCCCI | -0.965% [at 81.1 µM]
C=C(C)C(=O)NCCCN(C)C | -0.429%
CCCCCCCCCCCCCCC | 0.138%
CCC(=O)/C=C/c1ccc(OC)cc1 | 4.98%
OC1OC[C@@H](O)[C@H](O)[C@H]1O (some centres undefined) | -0.572%
CN(C)C(=O)C(CCN1CCC(O)(c2ccc(Cl)cc2)CC1)(c1ccccc1)c1ccccc1 | 3.16%
CCN1CCCC(OC(=O)C(c2ccccc2)c2ccccc2)C1 (centres undefined) | -1.62%
Cn1cnc2c(=O)[nH]c(N)nc21 | -0.808%
CCCCOCC(C)OCC(C)O (centres undefined) | -0.174% [at 81.1 µM]
CC(C)c1ccc2oc3nc(N)c(C(=O)O)cc3c(=O)c2c1 | -1.33%
Cc1ccccc1Br | -0.477%
CC(O)CN(CCCN(C)C)CCCN(C)C (centres undefined) | 0.305%
Cc1nc(-c2ccc(OCC(C)C)c(C#N)c2)sc1C(=O)O | -0.448%
